Experimental findings from PubChem BioAssay AID431 (Sanford-Burnham Center for Chemical Genomics, 2006) are described below.

Among all 63,000 compounds or so, about 1,100 (1.7%) were called active.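 Rule for the calls: active = compounds whose percent cytotoxicity in the single-dose primary screen, scaled between solvent and toxic-drug controls, exceeds 50; inactive = the rest.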 The entries come from a sample that favours actives as a whole. Potency and affinity values are given separately.

The test in a line: cytotoxicity in KRAS-transformed pancreatic duct cells, primary screen, cell-based, fluorescence, HTS (AID 431).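 Note: 0% = DMSO solvent wells and 100% = doxorubicin-treated wells.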 The following applies: HPDE-C7K KRASV12 cells, Alamar Blue viability, 48 h; at 10 µM; active compounds read high. In general terms: The colour change of resazurin is a common sign of viable cells or microbes.
As to `CCOC(=O)C1CCCN(C(=O)c2ccc3c(c2)NC(=O)C(N2CCOCC2)S3)C1` (centres undefined), the cytotoxicity was -2.6% (inactive).
As to `COc1ccc(CN(Cc2ccccn2)C(=O)CN2C(=O)COc3ccccc32)cc1`, the cytotoxicity was -15.4% (inactive).
`CCCNc1cc(=O)n(C)c(=O)n1C`: the cytotoxicity was 9.9% (inactive).
Consider `CCOC(=O)Cc1csc(NC(=O)CSc2nnc(-c3ccc(C)cc3)o2)n1`, for which the cytotoxicity was -11.9% (inactive).
As to `COC(=O)COc1cccc(NC(=O)c2ccccc2)c1`, the cytotoxicity is -1.5% (inactive).
Turning to `COc1ccc(CCn2c(N)c(C(=O)NCc3ccco3)c3nc4ccccc4nc32)cc1OC`, the cytotoxicity was 57.5% (active).
Regarding `O=C1c2ccccc2C(=O)N1CCN1CCOCC1`, the cytotoxicity is -1.3% (inactive).
Next, `COc1ccc2c(c1)CC(C1(O)C(=O)Nc3ccccc31)C2=O` (centres undefined): -10.5% (inactive).
For the compound `N#CC1=C(N)C(C#N)(C#N)[C@H](c2ccoc2)[C@H]2CN(Cc3ccccc3)CC=C12`, the cytotoxicity was 81.4% (active).
Next, `CCOc1ccc2c(c1)N(C(=O)CN1C(=O)CCC1=O)C(C)(C)C=C2C`: -12.2% (inactive); `CCCc1ccc(Oc2cn[nH]c2-c2ccc(O)cc2O)cc1`: 29.1% (inactive); `C=CCSC1=N/C(=C\c2cc(OC)c3c(c2)OCO3)C(=O)S1`: 16.5% (inactive).
Next, `COc1cccc(-c2nnc(NC(=O)c3cccc(F)c3)o2)c1`: 44.6% (inactive); `Cc1oc2c(CN3CCOCC3)c(O)ccc2c(=O)c1-c1ccccc1`: -12.9% (inactive).
Next, `Oc1ccccc1-c1cc(-c2ccc3c(c2)OCCO3)n[nH]1`: 16.4% (inactive); `C=CCn1c(SCc2ccccc2C#N)nnc1-c1cc(Br)ccc1O`: 13.1% (inactive).
As to `COc1cc(C2c3c(n[nH]c3C)C(=O)N2c2ccc(C)cc2)ccc1O` (centres undefined), the cytotoxicity is 58% (active).
The value for `C=CCc1ccc(OCC(O)CN2CCCCC2C)c(OC)c1` (centres undefined) was 22.6% (inactive).
The value for `CCOC(=O)NC1(C(F)(F)F)C(=O)NC(C)=C1C#N` (centres undefined) was 2.9% (inactive).
Next, `C#CCOC(=O)CCC(=O)Nc1cc(OC)nc(OC)n1`: -8% (inactive); `COCCN1Cc2c(sc(C)c2C)N(C(=O)c2ccccc2)C1`: 5.6% (inactive); `O=C(CSc1nc2cc(Cl)ccc2s1)N1CCN(C(=O)c2ccco2)CC1`: 5.8% (inactive).
Consider `CN(C)S(=O)(=O)c1ccc(S(=O)(=O)Nc2ccc3c(c2)oc2ccccc23)cc1`, for which the cytotoxicity was -0.2% (inactive).
As to `CCN(CC)c1ccc(NC(=O)c2ccc(NC(=O)C3CCCO3)cc2)c(C)c1` (centres undefined), the cytotoxicity was -1.3% (inactive).
The value for `CC(C)NC(=O)CN(C(=O)CCC(=O)Nc1ccccn1)c1ccc(F)c(Cl)c1` was 2.5% (inactive); that for `CCCC(C(=O)NCc1ccco1)N(C(=O)CNS(=O)(=O)c1ccc(Cl)cc1)C1CCCC1` (centres undefined) was 2.5% (inactive).
Next, `N#Cc1c(NC(=O)CSc2nnnn2C2CCCCC2)sc2c1CCCC2`: -26.1% (inactive); `CN(C)c1cccc(C(=O)Nc2cccc(F)c2)c1`: 2.1% (inactive).
On to `COC(=O)c1c(NC(=O)c2cccs2)sc2c1CCC(C)C2` (centres undefined), for which the cytotoxicity was 5.5% (inactive).
The value for `C/C=C(\CS(=O)(=O)c1ccccc1)S(=O)(=O)c1ccccc1` was 42.2% (inactive).
Next, `O=C(CCN1CCc2ccccc2C1)Nc1ccc2c(c1)OCO2`: -0.3% (inactive); `CC(C)(C)NC(=O)C1N(c2cccnc2)C(=O)C2C(C(=O)Nc3ccccc3)C3(C)C=CC21O3` (centres undefined): -15.4% (inactive); `COc1ccc(-c2oc3ncnc(NCCCN4CCOCC4)c3c2-c2ccc(OC)cc2)cc1`: 107% (active).
In the case of `Clc1ccc(C2=Nn3c(nnc3-c3n[nH]c4c3CCC4)SC2)cc1`, the cytotoxicity is 25.9% (inactive).
The value for `O=C(O)CSCCC(=O)Nc1ccc(F)cc1` was -3.7% (inactive); that for `CCN(C(=O)c1ccc(C(C)(C)C)cc1)c1nnc(Cn2nnc3ccccc32)s1` was 88.4% (active).
As for `CCC1(C)Cc2c(sc3nc4n(c(=O)c23)CCS4)CO1` (centres undefined), the cytotoxicity was 20.1% (inactive).
The value for `NC1=NC(c2ccccc2Cl)n2c(nc3ccccc32)N1` (centres undefined) was 0.6% (inactive).
The value for `CCOc1ccccc1Oc1cn[nH]c1-c1ccc(OC)cc1O` was 61.8% (active).
The value for `CCOc1ccc(NC(=O)CCS(=O)(=O)c2ccc3c(c2)CCCN3C(C)=O)cc1` was -19.8% (inactive); that for `c1ccc(N2CCN(c3nnnn3-c3ccccc3)CC2)cc1` was -3.6% (inactive); that for `Cc1nc(SCC(=O)N2CCCc3ccccc32)c2oc3ccccc3c2n1` was -19.9% (inactive).
In the case of `COc1ccc(NC(=O)c2cc(-c3cc(C)cc(C)c3O)n[nH]2)cc1Cl`, the cytotoxicity is 70.7% (active).
Regarding `Cc1c(NC(=O)Nc2cccc(Cl)c2)c(=O)n(-c2ccccc2)n1C`, the cytotoxicity is -10.4% (inactive).
With `CCc1ccc(-n2c(O)cnc2Nc2nc(C)cc(C)n2)cc1`, the cytotoxicity was -3% (inactive).
Next, `COC(=O)Cc1csc(N)n1`: -19.5% (inactive); `O=C(c1ccc(Cn2cc(Cl)cn2)o1)N1CCN(Cc2ccc3c(c2)OCO3)CC1`: 12% (inactive); `CCOC(=O)C1=C(CSc2nc(C)cc(C)c2C#N)OC(N)=C(C#N)C1c1cccs1` (centres undefined): -2.2% (inactive).
The value for `CC[C@@H](C)[C@H](NC(=O)OC(C)(C)C)c1nnc(S(=O)(=O)Cc2cc(C)ccc2C)o1` was 46.9% (inactive); that for `O=C(c1cc2ccccn2n1)N1CCCC1` was 8% (inactive); that for `N#CCCS(=O)(=O)c1nnnn1-c1ccccc1` was 67.8% (active).
Next, `COc1ccc(S(=O)(=O)N2CCCCC2)cc1C(C)C`: -10.6% (inactive); `CCOC(=O)c1sc2nc(-c3ccco3)c3c(c2c1N)CC(C)(C)OC3`: 57.4% (active).
For the compound `CC(C)N1C(=O)C2C(C(=O)NC3CCCCC3)C3C=CC2(O3)C1C(=O)NC1CCCCC1` (centres undefined), the cytotoxicity was 13.7% (inactive).
In the case of `CC(=O)c1cccc(NC(=O)c2cc(C(C)C)on2)c1`, the cytotoxicity was -17.2% (inactive).
`COc1ccccc1-c1nc(C#N)c(N2CCc3ccccc3C2)o1`: the cytotoxicity was 20.5% (inactive).
The value for `CCOC(=O)c1cc(NC(=O)c2ccoc2C)cc(C(=O)OCC)c1` was 15.5% (inactive); that for `Cc1oc2cc(O)cc(C)c2c(=O)c1-c1cnn(-c2ccccc2)c1` was 61.3% (active); that for `O=C(Nc1ccccc1-c1nc2ccccc2s1)c1ccco1` was 7.5% (inactive).
For `COc1cccc(OC)c1OCCCSc1nc(C)cc(=O)[nH]1`, the cytotoxicity is 6.8% (inactive).
For `CC(C)CN(CC(C)C)S(=O)(=O)N1CCC(C(=O)NCCN2CCOCC2)CC1`, the cytotoxicity is -24.9% (inactive).
Regarding `CCOC(=O)Cc1c(C)c2ccc(N(CC)CC)cc2oc1=O`, the cytotoxicity was -21.9% (inactive).
On to `O=C(CSc1nnc(-c2c[nH]c3ccccc23)o1)N(Cc1ccccc1)c1ccc(F)cc1`, for which the cytotoxicity was 53.4% (active).
Next, `N#Cc1cc2c(nc1SCC(=O)Nc1sc3c(c1C#N)CCC3)CCCCC2`: 23% (inactive); `Cc1nnc(SCC(=O)n2c3c(c4ccccc42)CCCC3)s1`: 6.2% (inactive).
On to `COCCn1c(SCC(=O)Nc2ncc(C)s2)nc2sc3c(c2c1=O)CCC3`, for which the cytotoxicity was 14.3% (inactive).
Next, `Cc1nnc(NC(=O)CSc2nnc(CNC(=O)c3ccccc3)n2-c2ccccc2)s1`: -0.6% (inactive); `CCN(CC)S(=O)(=O)c1cc(C(=O)Oc2ccccc2OC)ccc1OC`: 2.8% (inactive); `COCCCNc1oc(COc2ccc(Cl)cc2Cl)nc1C#N`: 18.7% (inactive).
With `CCc1nnc(NC(=O)CSc2nnc(CSc3nc(C)cc(C)n3)n2C)s1`, the cytotoxicity was 10.6% (inactive).
The value for `O=C(CN(Cc1ccco1)C(=O)CNS(=O)(=O)c1ccc(F)cc1)NCc1ccc(F)cc1` was 1.2% (inactive); that for `CCc1nnc(NC(=O)CSc2nnc(-c3ccccc3OC)n2-c2ccccc2)s1` was -6.6% (inactive); that for `COC(=O)c1ccc(NC(=O)c2sc3nc(-c4ccccc4)cn3c2C)cc1` was -6.6% (inactive).
Turning to `CC1CCCCN1S(=O)(=O)c1ccc(S(=O)(=O)N2CCN(c3ccc(F)cc3)CC2)cc1` (centres undefined), the cytotoxicity was -7.9% (inactive).
Next, `Cc1cccc(OCCCN2CCCCCC2)c1`: 18.4% (inactive); `Cc1ccc(-c2cc(C(=O)N3CCOCC3)c3ccccc3n2)cc1`: 1.8% (inactive); `CCCCCN=Cc1c(C)[nH]n(-c2nc3ccccc3s2)c1=O`: 13.1% (inactive).
For `COc1cccc(-c2nnc(NC(=O)c3ccc(S(=O)(=O)N4CCOCC4)cc3)o2)c1`, the cytotoxicity is 1% (inactive).
`COc1ccc(OC)c(C2CC(=O)c3c([nH]c(C(=O)OC(C)C)c3C)C2)c1` (centres undefined): the cytotoxicity is 51.6% (active).
As for `CNS(=O)(=O)c1ccc(Oc2ccc(S(=O)(=O)NC)cc2)cc1`, the cytotoxicity is 9.9% (inactive).
Next, `O=S(=O)(c1ccc(S(=O)(=O)N2CCCC2)cc1)N1CCCCCC1`: -15% (inactive); `CCOc1cc2nc(-c3ccc(OC)c(OC)c3)nc(N3CCOCC3)c2cc1OC`: 74.8% (active).
`Cc1ccc(S(=O)(=O)N(CC(=O)NCc2ccncc2)C2CCCCC2)cc1`: the cytotoxicity was 1.7% (inactive).
Consider `Oc1ccccc1C1Nc2cccc3cccc(c23)N1`, for which the cytotoxicity is -2.4% (inactive).
Regarding `CCn1c2c(c3cc(Cl)ccc31)CCCC2=O`, the cytotoxicity was -6.2% (inactive).
For the compound `Cc1ccc(-c2nc3ccccc3o2)cc1NC(=O)c1ccc2c(c1)OCO2`, the cytotoxicity is -8.2% (inactive).
The value for `O=C1c2ccccc2NC(c2ccco2)N1O` (centres undefined) was 9.4% (inactive); that for `NC(=O)C1CCCN(Cc2ccc(Cl)cc2)C1` (centres undefined) was -10.3% (inactive).
As for `CCOC(=O)C1=C(C)Nc2nnnn2C1c1cccc(OC)c1OC` (centres undefined), the cytotoxicity is -16.1% (inactive).
The value for `Cc1ccc(S(=O)(=O)N(C)Cc2nc(-c3ccncc3)no2)cc1` was -0.7% (inactive); that for `Cc1ccc(C)c(S(=O)(=O)NC(CCC(N)=O)C(=O)O)c1` (centres undefined) was 5% (inactive).
Next, `COc1cccc(-c2nc(NCC3CCCO3)c3ccccc3n2)c1O` (centres undefined): 55.1% (active); `O=C(Nc1ccc(S(=O)(=O)N2CCOCC2)cc1)c1ccc(Br)o1`: -9.2% (inactive); `Cc1cccc(N2CCN(c3cc(C)nc4nnnn34)CC2C)c1` (centres undefined): -38.8% (inactive).
As for `COC(=O)c1ccc(C(=O)OC)c(NS(C)(=O)=O)c1`, the cytotoxicity is -2.8% (inactive).
For the compound `N#Cc1nc(-c2ccc(OCc3ccc(Cl)cc3)cc2)oc1N1CCOCC1`, the cytotoxicity is -19.7% (inactive).
Next, `Cc1nnc(NC(=O)c2cc3n(n2)C(C(F)(F)F)CC(C2CC2)N3)s1` (centres undefined): -34.9% (inactive); `O=C(OC1CCCCC1)c1ccc(NC(=O)c2ccco2)cc1`: 74.9% (active).
Next, `Cc1cc(Br)c(S(=O)(=O)NCCN2CCOCC2)cc1C`: 8.4% (inactive).
For the compound `Cc1cc(NS(=O)(=O)c2ccc(NC(=O)Nc3ccccc3)cc2)no1`, the cytotoxicity is -21% (inactive).
The value for `COc1ccc(C(=O)n2cnc(N)n2)cc1` was 6.1% (inactive); that for `N#CCCn1c(-c2nonc2NC(=O)c2ccccc2Cl)nc2ccccc21` was 41.9% (inactive).
As to `N#CC(C(=O)NC1CCCCC1)c1nc2ccccc2nc1N1CCOCC1` (centres undefined), the cytotoxicity was 13.7% (inactive).
`Cc1cc(C)n(-c2nnc(C)n2/N=C/c2ccccc2OCc2ccccc2Cl)n1`: the cytotoxicity is 43.9% (inactive).
